“And” between values parts separate entries of the source, which are not always exact repeats. Equal values may be shown once. Out of some 5,500 compounds screened, about 2,000 (36%) were called active. Not shown: some 18% with an inconclusive outcome. Cut-off read from the data, not from the text of the source: active = normalized growth mostly below about 0.91 (no sharp cut-off); inconclusive = no clear call, values can overlap the other calls; inactive = mostly above about 0.92. The list shows a part of the results.
Assay: chemical genetic growth profiling, strain panel (AID 1159580);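 note: tested at 20 µM; growth read once vehicle control cultures reached saturation at 30 °C; 1 = growth at the plate median or of vehicle wells; lower values mean less growth of the strain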
Conditions: growth OD

Measured: normalized growth

NCCc1c[nH]c2ccccc12
inactive: S. cerevisiae deletion strains, locus YJR075W, strain HOC1, stronger effect = lower value 1.01 and 0.992 | S. cerevisiae deletion strains, locus YKL009W, strain mrt4, stronger effect = lower value 0.991 | S. cerevisiae deletion strains, locus YKL068W, stronger effect = lower value 0.987 | S. cerevisiae deletion strains, locus YKL085W, strain MDH1 (second series), stronger effect = lower value 0.996 | S. cerevisiae deletion strains, locus YKL085W, strain MDH1, stronger effect = lower value 0.996 | S. cerevisiae deletion strains, locus YKL160W, strain elf1, stronger effect = lower value 0.968 | S. cerevisiae deletion strains, locus YKL190W, strain CNB1, stronger effect = lower value 0.996 | S. cerevisiae deletion strains, locus YKR001C, strain vps1, stronger effect = lower value 0.987 | S. cerevisiae deletion strains, locus YKR026C, strain gcn3, stronger effect = lower value 0.958 | S. cerevisiae deletion strains, locus YKR091W, strain srl3, stronger effect = lower value 0.976 | S. cerevisiae deletion strains, locus YLL001W, strain dnm1, stronger effect = lower value 0.958 | S. cerevisiae deletion strains, locus YLL026W, stronger effect = lower value 0.941 | S. cerevisiae deletion strains, locus YLL041C, strain sdh2, stronger effect = lower value 0.965 | S. cerevisiae deletion strains, locus YLR027C, strain aat2, stronger effect = lower value 0.974 | S. cerevisiae deletion strains, locus YLR039C, strain RIC1, stronger effect = lower value 0.988 | S. cerevisiae deletion strains, locus YLR058C, strain SHM2, stronger effect = lower value 0.975 | S. cerevisiae deletion strains, locus YLR102C, strain apc9, stronger effect = lower value 0.996 | S. cerevisiae deletion strains, locus YLR113W, strain HOG1, stronger effect = lower value 0.999 | S. cerevisiae deletion strains, locus YLR221C, strain rsa3, stronger effect = lower value 0.998 | S. cerevisiae deletion strains, locus YLR258W, strain gsy2, stronger effect = lower value 0.965 | S. cerevisiae deletion strains, locus YLR262C, strain YPT6 (second series), stronger effect = lower value 0.956 | S. cerevisiae deletion strains, locus YLR262C, strain YPT6, stronger effect = lower value 0.934 | S. cerevisiae deletion strains, locus YLR268W, strain sec22, stronger effect = lower value 1.06 | S. cerevisiae deletion strains, locus YLR320W, strain mms22, stronger effect = lower value 0.985 | S. cerevisiae deletion strains, locus YLR330W, strain CHS5, stronger effect = lower value 0.973 | S. cerevisiae deletion strains, locus YLR342W, strain FKS1 (second series), stronger effect = lower value 0.986 | S. cerevisiae deletion strains, locus YLR342W, strain FKS1, stronger effect = lower value 0.972 | S. cerevisiae deletion strains, locus YLR357W, strain rsc2, stronger effect = lower value 0.987 | S. cerevisiae deletion strains, locus YLR370C, strain arc18, stronger effect = lower value 0.94 | S. cerevisiae deletion strains, locus YLR371W, strain rom2, stronger effect = lower value 0.982 | S. cerevisiae deletion strains, locus YLR384C, strain iki3, stronger effect = lower value 0.949 | S. cerevisiae deletion strains, locus YLR418C, strain cdc73, stronger effect = lower value 0.99 | S. cerevisiae deletion strains, locus YML016C, strain PPZ1, stronger effect = lower value 0.99 | S. cerevisiae deletion strains, locus YML032C, strain rad52, stronger effect = lower value 1.01 | S. cerevisiae deletion strains, locus YML120C, strain ndi1, stronger effect = lower value 0.962 | S. cerevisiae deletion strains, locus YML124C, strain tub3, stronger effect = lower value 0.988 | S. cerevisiae deletion strains, locus YMR058W, strain fet3, stronger effect = lower value 0.96 | S. cerevisiae deletion strains, locus YMR078C, strain ctf18, stronger effect = lower value 0.986 | S. cerevisiae deletion strains, locus YMR125W, strain sto1, stronger effect = lower value 0.96 | S. cerevisiae deletion strains, locus YMR129W, stronger effect = lower value 0.973 | S. cerevisiae deletion strains, locus YMR205C, strain PFK2, stronger effect = lower value 0.975 | S. cerevisiae deletion strains, locus YMR223W, strain ubp8, stronger effect = lower value 0.955 | S. cerevisiae deletion strains, locus YMR231W, strain pep5, stronger effect = lower value 0.97 | S. cerevisiae deletion strains, locus YMR263W, strain SAP30, stronger effect = lower value 0.995 | S. cerevisiae deletion strains, locus YMR307W, strain GAS1, stronger effect = lower value 0.987 | S. cerevisiae deletion strains, locus YNL067W, strain RPL9B, stronger effect = lower value 1.03 | S. cerevisiae deletion strains, locus YNL071W, strain lat1, stronger effect = lower value 0.973 | S. cerevisiae deletion strains, locus YNL128W, strain TEP1, stronger effect = lower value 0.976 | S. cerevisiae deletion strains, locus YNL153C, strain GIM3, stronger effect = lower value 1.02 | S. cerevisiae deletion strains, locus YNL175C, strain NOP13, stronger effect = lower value 1 | S. cerevisiae deletion strains, locus YNL183C, strain NPR1, stronger effect = lower value 0.97 | S. cerevisiae deletion strains, locus YNL197C, strain WHI3, stronger effect = lower value 0.989 | S. cerevisiae deletion strains, locus YNL209W, strain ssb2, stronger effect = lower value 0.96 | S. cerevisiae deletion strains, locus YNL224C, strain SQS1, stronger effect = lower value 1 | S. cerevisiae deletion strains, locus YNL233W, strain BNI4, stronger effect = lower value 1.01 | S. cerevisiae deletion strains, locus YNL248C, strain rpa49, stronger effect = lower value 0.986 | S. cerevisiae deletion strains, locus YNL250W, strain rad50, stronger effect = lower value 0.974 | S. cerevisiae deletion strains, locus YNL271C, strain bni1, stronger effect = lower value 0.994 | S. cerevisiae deletion strains, locus YNL298W, strain CLA4, stronger effect = lower value 0.995 | S. cerevisiae deletion strains, locus YNL307C, strain MCK1, stronger effect = lower value 0.984 | S. cerevisiae deletion strains, locus YNL322C, strain KRE1 (second series), stronger effect = lower value 0.943 | S. cerevisiae deletion strains, locus YNL322C, strain KRE1, stronger effect = lower value 0.988 | S. cerevisiae deletion strains, locus YNR049C, strain mso1, stronger effect = lower value 0.959 | S. cerevisiae deletion strains, locus YNR052C, strain pop2, stronger effect = lower value 0.985 | S. cerevisiae deletion strains, locus YOL006C, strain TOP1, stronger effect = lower value 1.05 | S. cerevisiae deletion strains, locus YOL012C, strain htz1 1.16 | S. cerevisiae deletion strains, locus YOL147C, strain pex11, stronger effect = lower value 0.988 | S. cerevisiae deletion strains, locus YOR001W, strain rrp6, stronger effect = lower value 0.971 | S. cerevisiae deletion strains, locus YOR061W, strain CKA2, stronger effect = lower value 0.97 | S. cerevisiae deletion strains, locus YOR069W, strain VPS5, stronger effect = lower value 0.992 | S. cerevisiae deletion strains, locus YOR070C, strain gyp1, stronger effect = lower value 0.982 | S. cerevisiae deletion strains, locus YOR080W, strain dia2, stronger effect = lower value 0.959 | S. cerevisiae deletion strains, locus YOR083W, strain WHI5 (second series), stronger effect = lower value 0.966 | S. cerevisiae deletion strains, locus YOR083W, strain WHI5, stronger effect = lower value 0.982 | S. cerevisiae deletion strains, locus YOR106W, strain vam3, stronger effect = lower value 0.942 | S. cerevisiae deletion strains, locus YOR136W, strain idh2, stronger effect = lower value 0.978 | S. cerevisiae deletion strains, locus YOR144C, strain elg1, stronger effect = lower value 0.999 | S. cerevisiae deletion strains, locus YOR184W, strain ser1, stronger effect = lower value 1 | S. cerevisiae deletion strains, locus YOR231W, strain MKK1, stronger effect = lower value 0.979 | S. cerevisiae deletion strains, locus YOR265W, strain rbl2, stronger effect = lower value 0.954 | S. cerevisiae deletion strains, locus YOR270C, strain vph1, stronger effect = lower value 0.892 | S. cerevisiae deletion strains, locus YOR290C, strain snf2, stronger effect = lower value 0.959 | S. cerevisiae deletion strains, locus YOR316C, strain cot1, stronger effect = lower value 0.995 | S. cerevisiae deletion strains, locus YPL051W, strain arl3, stronger effect = lower value 0.973 | S. cerevisiae deletion strains, locus YPL055C, strain LGE1, stronger effect = lower value 0.99 | S. cerevisiae deletion strains, locus YPL078C, strain atp4, stronger effect = lower value 0.943 | S. cerevisiae deletion strains, locus YPL106C, strain sse1, stronger effect = lower value 0.916 | S. cerevisiae deletion strains, locus YPL240C, strain hsp82, stronger effect = lower value 0.962 | S. cerevisiae deletion strains, locus YPL241C, strain CIN2, stronger effect = lower value 0.99 and 0.999 | S. cerevisiae deletion strains, locus YPL256C, strain CLN2, stronger effect = lower value 0.951 | S. cerevisiae deletion strains, locus YPR119W, strain clb2, stronger effect = lower value 0.992 | S. cerevisiae deletion strains, locus YPR141C, strain kar3, stronger effect = lower value 0.983 | S. cerevisiae deletion strains, locus YPR163C, strain tif3, stronger effect = lower value 0.986 | S. cerevisiae deletion strains, locus YPR167C, strain met16, stronger effect = lower value 0.994 | S. cerevisiae deletion strains, strain wtn01, stronger effect = lower value 1.02 | S. cerevisiae strains, strain wild type, stronger effect = lower value 0.987

From PubChem BioAssay AID1159580 (chemical genetic matrix, 2015)
